Assay outcomes: PubChem, The Scripps Research Institute Molecular Screening Center
PG9 binder: small molecules binding HIV-1 gp120 antibody PG9; 360,000 compounds, 0.43% hits; TR-FRET gp120-PG9 antibody binding; inhibition, % at 6.7 µM; in the data active means inhibition above about 8.5%
MsrA inh: inhibitors of bovine MsrA; 360,000 compounds, 0.75% hits; inhibition, % at 15.5 µM; purified bovine MsrA, absorbance read-out; in the data active means inhibition above about 4.5%
bovine MsrA act: activates bovine MsrA enzyme. purified bovine MsrA, absorbance read-out. activation, % at 10.6 µM. 360,000 compounds, 0.3% hits. AID 602163; in the data active means activation above about 7.5%
sPLA2-III inh: Blocks human group III sPLA2 activity; Q9NZ20; inhibition, % at 12.2 µM; 370,000 compounds, 0.56% hits; QFRET BODIPY PC-A2 liposome hydrolysis, fluorescence;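 active means inhibition above mean plus 3 SD of compounds lying within the high and low control bounds, cut at about 19% in these data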
Target sequence (Q9NZ20 whole entry, looked up): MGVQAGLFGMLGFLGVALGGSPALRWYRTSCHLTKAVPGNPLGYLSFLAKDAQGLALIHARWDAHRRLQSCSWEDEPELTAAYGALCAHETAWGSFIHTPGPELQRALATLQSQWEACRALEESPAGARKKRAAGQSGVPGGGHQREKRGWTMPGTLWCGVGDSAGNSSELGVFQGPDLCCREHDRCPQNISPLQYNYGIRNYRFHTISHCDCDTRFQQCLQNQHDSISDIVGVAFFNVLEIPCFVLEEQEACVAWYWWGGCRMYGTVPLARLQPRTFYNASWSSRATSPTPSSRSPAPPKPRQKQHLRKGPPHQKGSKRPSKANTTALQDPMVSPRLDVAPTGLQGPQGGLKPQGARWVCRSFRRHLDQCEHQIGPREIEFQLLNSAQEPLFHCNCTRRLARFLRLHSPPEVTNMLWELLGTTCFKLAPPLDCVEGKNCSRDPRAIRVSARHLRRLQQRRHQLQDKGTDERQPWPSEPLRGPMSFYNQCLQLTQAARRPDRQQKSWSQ
rCAG RNA binder: binds r(CAG) RNA repeats; 370,000 compounds, 1.3% hits; r(CAG) RNA repeat, TO-PRO-1 dye displacement fluorescence; inhibition, % at 3 µM;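 active means inhibition above the plate cutoff, the mean of all test compounds on that plate plus 3 SD, cut at about 35% in these data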;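 further: higher means more dye released from RNA so lower well fluorescence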
sPLA2 confirm: human GIII-sPLA2 inhibition, confirmation; shares compounds with sPLA2-III inh; recombinant hGIII-sPLA2, BODIPY PC-A2 QFRET fluorescence; inhibition, % at 12.2 µM; 2,000 compounds, 34% hits;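 active means mean inhibition across triplicates above the hit cutoff set in the earlier primary screen, cut at about 19% in these data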
535nm interf: counter-screen for HGIII-sPLA2 inhibitors: 535nm fluorescence interference | 2,000 compounds, 8.5% hits | shares compounds with sPLA2-III inh | inhibition, % at 12.2 µM | BODIPY FL product fluorescence interference, QFRET;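 active means average inhibition above the solvent-only control mean plus 3 SD, cut at about 6% in these data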
535nm interf DR: 535nm optical interference dose response, HGIII-sPLA2 counter-screen; shares compounds with sPLA2-III inh; 240 tested, under 10 active; BODIPY FL product fluorescence interference, cell-free; AID 743455; IC50, µM;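 active means IC50 at or below 10 µM; inactive means IC50 above 10 µM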
Of the large screens only hits and unclear results are named; the others gave an inactive call (follow-up assays come after a bar, where shown). Compounds with a hit are over-represented: about 3.2% of the library has one in this group of screens.

O=C1CCCN1CCCN=c1c([N+](=O)[O-])nn(-c2ccc(Cl)cc2)n1O	none
CC(C)C[C@@H]1COc2cc(N3CCCC3)ccc2S(=O)(=O)N1	sPLA2-III inh 21 (no result: bovine MsrA act) | sPLA2 confirm inactive | 535nm interf inactive
O=C(NC(=S)NNC(=O)c1ccccc1O)c1ccco1	sPLA2-III inh 27.6 | sPLA2 confirm inactive | 535nm interf inactive
O=C(NCCc1ccncc1)Nc1ccc(F)cc1	sPLA2-III inh 20.0 | sPLA2 confirm inactive | 535nm interf inactive
COP1(=O)CCOCC[C@H](CC(C)C)NC(=O)[C@H](CC(C)C)N1 (stereo not given in full)	none (no result: PG9 binder, MsrA inh, bovine MsrA act, rCAG RNA binder)
COc1ccc([C@H]2OC(=O)C[C@H]2C(=O)N2CCCC2)cc1OC	none (no result: PG9 binder, MsrA inh, bovine MsrA act)
CC(=O)N1CCN(C(=O)c2ccc(CNC(=O)c3cccc(Br)c3)cc2)CC1	none (no result: PG9 binder, MsrA inh, bovine MsrA act)
COC(=O)[C@]12C[C@H](CC(=O)NCCc3ccccc3OC)C(=O)N(Cc3ccc(Cl)cc3Cl)C1=C[C@H](COCc1ccccc1)O[C@@H]2C	none (no result: PG9 binder, MsrA inh, bovine MsrA act)
CCOc1ccc(NC(=S)NN2C(C)CCCC2C)cc1 (stereo not given)	sPLA2-III inh 21.7 | sPLA2 confirm inactive | 535nm interf inactive
COC(=O)c1cccc(Cn2ccc3ccc(-c4ccc5ccn(C(=O)c6cccc(OC)c6)c5c4)cc32)c1	none (no result: PG9 binder, MsrA inh, bovine MsrA act)
CN1C(=O)C2(c3ccccc31)c1c(oc3ccccc3c1=O)C(=O)N2CCCO (stereo not given)	sPLA2-III inh 21 | sPLA2 confirm inactive | 535nm interf inactive
CCN(CC(=O)NC(C)(C)C)C(=O)COc1c(Cl)cc(Cl)c2ccc(C)nc12	none
CC(C)(C)c1ccc(S(=O)(=O)NC(=O)C2(C)CCN2C(=O)C2CC2)cc1 (stereo not given)	none
Cc1ccc(OCC(=O)NNC(=O)C2CCN(c3ncnc4sc(C)c(C)c34)CC2)cc1	none
CCN(CC)C(=O)c1ccc2sc([C@H]3C[C@H](O)[C@@H](CO)O3)nc2c1	sPLA2-III inh 22 | sPLA2 confirm inactive | 535nm interf inactive
O=C(Nc1ccc([N+](=O)[O-])cc1)c1cn(-c2ccccc2)nc1-c1cc2ccccc2o1	sPLA2-III inh 20 | sPLA2 confirm inactive | 535nm interf inactive
CNC(=O)C1(C)Cc2c(-c3ccc(NC(C)=O)cc3)ccnc2O1 (stereo not given)	none
CC(=O)Nc1c(C)ccc(CNC(=O)COc2cc(C)ccc2C)c1C	sPLA2-III inh 20.9 | sPLA2 confirm inactive | 535nm interf inactive
COc1ccc(Oc2c(-c3cccs3)cnn(-c3ccc(C)cc3)c2=O)cc1	none (no result: PG9 binder, MsrA inh, bovine MsrA act, rCAG RNA binder)
O=C(/C=C/c1cccs1)NC(=S)NNC(=O)c1ccccc1O	MsrA inh 6.9, sPLA2-III inh 42.2, rCAG RNA binder 37.6 | sPLA2 confirm 32.2 | 535nm interf inactive | 535nm interf DR inactive
CCOc1cc(/C=N/NC(=O)COc2ccccc2C)ccc1OC(=O)c1cccs1	none
CCCCNC(=O)NCCCN1CCN(c2ccc(F)cc2)CC1	none (no result: PG9 binder, MsrA inh, bovine MsrA act)
C/C(=N\NC(=O)COc1cccc(C)c1)c1ccc2ccccc2c1O	sPLA2-III inh 22.3 | sPLA2 confirm 38.8 | 535nm interf 6.0
CCC(=O)N(CC(=O)Nc1sc(C)c(C)c1C(N)=O)C1CCCCC1	sPLA2-III inh 19.3 | sPLA2 confirm inactive | 535nm interf inactive
COc1ccc(C(=O)NC(=S)NNC(=O)c2ccco2)cc1	sPLA2-III inh 19.3 | sPLA2 confirm 28.6 | 535nm interf inactive | 535nm interf DR inactive
COc1ccc(-c2cc(C(F)(F)F)nc(SCC(=O)NCc3cnn(C)c3C)n2)cc1OC	sPLA2-III inh 24 | sPLA2 confirm inactive | 535nm interf inactive
CCOC(=O)c1cc(N)cc([N+](=O)[O-])c1	sPLA2-III inh 23.4 | sPLA2 confirm inactive | 535nm interf inactive
CCOC(=O)C1=C(C)N=c2s/c(=C/c3ccccc3)c(=O)n2C1c1ccc(OC)c(OC)c1 (stereo not given)	none
CC1(C(=O)NS(=O)(=O)c2cccc(Cl)c2)CCN1C(=O)Cc1ccccc1 (stereo not given)	none
C[C@H](CO)N1C[C@H](C)[C@@H](CN(C)S(=O)(=O)c2cn(C)cn2)Oc2ccc(NC(=O)C3CCCCC3)cc2C1=O	sPLA2-III inh 21.4 | sPLA2 confirm inactive | 535nm interf inactive
CC(C)(C)c1csc(NNC(=O)c2ccc(Cl)cc2)n1	sPLA2-III inh 34 | sPLA2 confirm 45 | 535nm interf inactive | 535nm interf DR inactive
CCN(CC)S(=O)(=O)c1ccc(C(=O)OCC(=O)Nc2ccc(-c3nc4ccc(C)cc4s3)cc2)cc1	none
O=C(NNC(=S)Nc1ccccc1)c1cc(Br)ccc1Cl	sPLA2-III inh 33.1 | sPLA2 confirm 27.6 | 535nm interf 6.1
CCOC(=O)CC[C@H]1CC[C@]2(CCCN(C(=O)c3ccc4ccccc4n3)C2)O1	none (no result: PG9 binder, MsrA inh, bovine MsrA act)
